Assay outcomes deposited in PubChem BioAssay by several laboratories.
Compounds with a hit are over-represented: about 27% of the library has one in this group of screens.
Cav3 T inh = inhibitors of human Cav3.2 T-type calcium channel; O95180; Cav3.2-expressing cells, Fluo-4 calcium fluorescence FDSS; hits give low values; B-score at 10 µM; hit rate 4% among 100,000; AID 449739;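 active means single-dose well whose peak fluorescence ratio is a statistical outlier from its plate by either plate-standardised score or position-corrected B-score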
CYP2C19 act = increases human CYP2C19 enzyme activity | recombinant CYP2C19, luciferin-H EGE luminescence; hits give high values; 0 = fully inhibited enzyme, 1 = untreated enzyme | activation factor at 5 µM | P33261 | AID 1025 | 96,000 tested, under 10 active;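 active means activation factor of at least 2 at 5 µM in the primary screen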;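 further: 0 = wells with 2.5 mM tranylcypromine and 1 = vehicle-only wells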
CYP2C19 inhib = inhibitors of human CYP2C19; P33261; CYP2C19 Supersomes, luciferin-H EGE luminescence, 30 min; inhibition, % at 5 µM; hit rate 21% among 96,000;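 active means CYP2C19 inhibition above a set limit at 5 µM in the primary screen, cut at about 50% in these data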;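 further: plate controls were negative control wells for no effect and 2.5 mM tranylcypromine positive control for full effect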
CYP2C9 inh = inhibitors of human CYP2C9; P11712; CYP2C9 Supersomes, luciferin-H conversion, luminescence; inhibition, % at 5 µM; hit rate 20% among 96,000; AID 777;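 active means blocking of liver enzyme CYP2C9 beyond about 50% at 5 µM, limit read from the data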
CYP2C9 act = activators of human CYP2C9 | recombinant CYP2C9, luciferin-H conversion, luminescence; hits give high values; factor 1 = untreated enzyme, 0 = blocked | activation factor at 5 µM | hit rate 1.4% among 96,000;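 active means activation factor of 2 or more for CYP2C9 at a 5 µM dose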;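 further: 0 = sulfaphenazole-blocked wells and 1 = vehicle-only wells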
Numbers without * were called inactive; / = no result shown.

SMILES	Cav3 T inh	CYP2C19 act	CYP2C19 inhib	CYP2C9 inh	CYP2C9 act
COc1ccc(C(C[N+](=O)[O-])c2c(-c3ccccc3)cc3ccccn23)cc1OC (stereo not drawn)	/	0.8	17.0	29.8	0.7
COc1cccc(NC(=O)CSCC(=O)Nc2ccccc2)c1	/	0.4	60.1*	77.8*	0.2
Nc1ccc(CN2CCCCCC2)cc1	0.558	/	/	/	/
Cc1cc(C)cc(NC(=O)CN(C)S(=O)(=O)c2cccc3nsnc23)c1	-2.62	0.6	37.4	54.5*	0.5
Cn1cnnc1SCC(=O)NC(=O)NC1CCCC1	0.361	0.7	27.3	8.8	0.9
Cc1cc(C)nc(Sc2ccc(/C=C(\C#N)C(=O)Nc3ccccc3)o2)n1	0.282	0.7	31.2	42.3	0.6
C=CCn1c(SCC(=O)Nc2sc(C)c(C)c2C(=O)OCC)nnc1-c1sc(N)nc1C	1.57	0.4	59.9*	61.8*	0.4
CCOC(=O)N1CCN(c2ncnc3c2oc2nc(C)c4c(c23)CC(C)(C)OC4)CC1	/	0.9	11.5	23.8	0.8
CC(C)NC(=O)Cn1c(SCC(=O)N2CCc3ccccc3C2)nc2ccccc21	1.53	0.7	30.2	40.5	0.6
CCC(=O)N(Cc1ccco1)c1nc(-c2cc(OC)ccc2OC)cs1	0.601	/	/	/	/
Cc1cc2ccccc2c(=O)n1CC(=O)NCc1ccco1	0.46	0.5	53.6*	-156.4	2.6*
Cc1nc(NC(=O)CSc2ccccc2N)sc1C	-0.343	0.5	48.1	76.3*	0.2
c1ccc(-c2nnc(SCc3nnc(-c4cccs4)o3)o2)cc1	0.381	0.7	34.1	30.6	0.7
Cc1ccccc1Cc1c(C)nc2c(C(=O)N3CCN(Cc4ccc5c(c4)OCO5)CC3)cnn2c1C	-4.69	/	/	/	/
COc1cccc(N2C(=O)C3CCCN3C2c2ccc(N(C)C)cc2)c1 (stereo not drawn)	0.601	0.6	38.2	37.0	0.6
COn1c(SCc2ccc(C)cc2C)nc2ccccc2c1=O	-2.05	0.3	73.0*	93.3*	0.1
C=CCn1c(=O)c2ccccc2n2c(SCC(=O)NCCc3ccccc3)nnc12	0.595	0.5	51.4*	29.1	0.7
COc1ccc(S(=O)(=O)N(C)CC(=O)N2CCC(C(N)=O)CC2)cc1	0.305	1	-4.8	-31.0	1.3
O=S(=O)(c1cccc(C(F)(F)F)c1)N1CCC(O)(c2cccnc2)CC1	-0.351	0.1	88.2*	-8.2	1.1
O=C(NC1CCCCC1)NC1(C(=O)NCCCN2CCOCC2)CCCCC1	0.229	0.9	8.4	-0.1	1
CCOc1ccc(CNCc2cccnc2)cc1	0.543	/	/	/	/
CCCn1c(SCC(=O)NC2CCCCC2)nnc1-c1ccncc1	-0.0337	0.4	64.6*	9.6	0.9
CN(C)c1ccc(NC(=O)CN2CCC(N3CCCCC3)CC2)cc1	-0.0791	1.1	-10.5	-20.1	1.2
COCCCn1c(SCC(=O)Nc2ccc(C(C)=O)cc2)nc2ccccc2c1=O	0.347	0	98.6*	70.8*	0.3
CCCC(=O)Nc1c(C)nn(C(=O)CCC)c1C	1.32	1	-4.7	-7.0	1.1
SMILES	Cav3 T inh	CYP2C19 act	CYP2C19 inhib	CYP2C9 inh	CYP2C9 act
O=C(CCCN1C(=O)c2ccccc2C1=O)Nc1c2c(nc3c1CCC3)CCC2	0.0201	1	-4.4	63.0*	0.4
O=S(=O)(CCc1nnc(-c2ccccc2)o1)c1ccc2ccccc2c1	0.335	0.9	13.2	-0.6	1
COc1ccc(N2C(=O)C3C4C=CC(C5CC45)C3C2=O)c([N+](=O)[O-])c1 (stereo not drawn)	-0.0917	0.6	37.5	-102.2	2*
CCOC(=O)C1=C(C)Nc2ncnn2C1/C=C/c1ccccc1 (stereo not drawn)	0.794	0.4	57.0*	62.9*	0.4
COc1ccccc1N(C)S(=O)(=O)c1ccc(C(=O)N(CC(N)=O)C(C)C)cc1	-0.111	1.1	-10.6	-0.4	1
O=C(CN1C(=O)C2(OCCCO2)c2ccccc21)NCCc1ccccc1	0.768	0.1	86.2*	17.2	0.8
Clc1ccc(OCCN2CCOCC2)cc1Cl	-3.97*	0.7	32.5	0.9	1
COc1ccc2c(Cl)c(C(N)=O)sc2c1	-0.905	1	1.6	-16.7	1.2
O=C(O)CCn1c(SCc2cccc3ccccc23)nc2ccccc21	-0.823	0.6	43.1	66.5*	0.3
Cc1ccc2nc(SCc3ccc([N+](=O)[O-])cc3)[nH]c2c1	-5.8*	/	/	/	/
C=CCCCCCCCCc1nc(=S)[nH][nH]1	-5.19*	0.5	45.6	50.4*	0.5
O=C(NCCc1ccccc1)C(=O)c1c(-c2ccccc2)[nH]c2ccccc12	-1.13	/	/	/	/
COc1ccc(S(=O)(=O)N(C)CC(=O)N2CCC(C)CC2)cc1Cl	1.02	0.9	6.7	-154.9	2.5*
COC(=O)c1ccc2c(c1O)C(=O)c1ccccc1C2=O	-0.247	0.4	59.5*	40.6	0.6
COCC(=O)N/N=C/c1ccc(Sc2nc3ccccc3s2)o1	-3.62	0.9	11.1	-19.7	1.2
FC(F)(F)c1cccc(OCCOCCn2cncn2)c1	0.0626	0.1	85.9*	32.6	0.7
CCOC(=O)c1c(-c2ccc(C)o2)csc1NC(=O)CN(C)CC(=O)Nc1ccc(C)cc1	-0.439	0.3	68.9*	95.8*	0
O=C(Nc1nc(-c2ccc3c(c2)OCCO3)cs1)c1ccc(S(=O)(=O)N2CCCCC2)cc1	-1.53	0.9	7.3	35.9	0.6
Cc1ccccc1NC(=O)C1CCCN1C(=O)NC1CCCCC1 (stereo not drawn)	1.46	1.1	-9.2	-10.4	1.1
CCc1nnc(SCc2cn3c(C)cc(C)nc3n2)n1N	0.663	1.2	-19.8	-25.9	1.3
O=C(CSc1nnc(-c2ccccn2)n1Cc1ccccc1)N1CCCC1	0.0215	0.9	13.0	24.6	0.8
COc1ccc(-c2nc(CS(=O)CC(=O)NCc3ccco3)c(C)o2)cc1 (stereo not drawn)	-0.0436	0.7	29.1	33.2	0.7
Cc1nc2cc(-c3ccsc3-n3c(C)ccc3C)[nH]n2c(=O)c1Cl	-4.66*	1.1	-13.9	44.0	0.6
NC(=O)C1(N2CCCCC2)CCN(c2ccc3nnc(-c4ccccc4)n3n2)CC1	1.77	0.2	77.7*	67.8*	0.3
OC(CCCCN1CCCCC1)c1ccccc1 (stereo not drawn)	-0.0367	1	-4.2	-4.2	1
SMILES	Cav3 T inh	CYP2C19 act	CYP2C19 inhib	CYP2C9 inh	CYP2C9 act
C=CCCCCCCCC(=O)OC	0.41	/	/	/	/
CCCC1Cc2c(sc3nc(SC)nc(N)c23)CO1 (stereo not drawn)	-0.661	0.6	38.3	10.7	0.9
FC(F)Oc1ccc(/C=N/c2c(-c3ccc(OC(F)F)cc3)nc3n2CCS3)cc1	-0.422	/	/	/	/
COc1cccc(NC(=O)COC(=O)c2nc3nccc(C)n3n2)c1	1.76	0.9	9.5	-14.2	1.1
O=C(c1cccc(Cl)c1)N1CCCC(c2ccc(Cl)cc2)=N1	-0.241	0.4	61.7*	48.1	0.5
CC(C)C(=O)NC(=S)Nc1ccc(S(=O)(=O)N(C)Cc2ccccc2)cc1	-5.74*	0.6	40.3	55.1*	0.4
C=CCn1c(N)c(C(=O)Nc2cccc(C)c2)c2nc3ccccc3nc21	-0.074	1.1	-7.1	16.6	0.8
CNCC(O)Cn1c(C(F)(F)F)nc2ccccc21 (stereo not drawn)	0.781	/	/	/	/
